Assay results as given in ChEMBL document CHEMBL3433997, “St. Jude Leishmania screening dataset” (2016).

Columns and labels:
Format in all cases: functional
[1] = target: Solute carrier family 2, facilitated glucose transporter member 1 (Homo sapiens) (UniProt P11166); experiment: ST_JUDE_LEISH: Cytotoxicity at 2uM final concentration against transgenic Leishmania Mexicana promastigotes LmGLUT1 that are glucose transport deficient and complemented with the human glucose transporter GLUT1. Activity is measured by DNA content using SYBR green in vitro
Chain of Solute carrier family 2, facilitated glucose transporter member 1 (Homo sapiens) (P11166 whole entry): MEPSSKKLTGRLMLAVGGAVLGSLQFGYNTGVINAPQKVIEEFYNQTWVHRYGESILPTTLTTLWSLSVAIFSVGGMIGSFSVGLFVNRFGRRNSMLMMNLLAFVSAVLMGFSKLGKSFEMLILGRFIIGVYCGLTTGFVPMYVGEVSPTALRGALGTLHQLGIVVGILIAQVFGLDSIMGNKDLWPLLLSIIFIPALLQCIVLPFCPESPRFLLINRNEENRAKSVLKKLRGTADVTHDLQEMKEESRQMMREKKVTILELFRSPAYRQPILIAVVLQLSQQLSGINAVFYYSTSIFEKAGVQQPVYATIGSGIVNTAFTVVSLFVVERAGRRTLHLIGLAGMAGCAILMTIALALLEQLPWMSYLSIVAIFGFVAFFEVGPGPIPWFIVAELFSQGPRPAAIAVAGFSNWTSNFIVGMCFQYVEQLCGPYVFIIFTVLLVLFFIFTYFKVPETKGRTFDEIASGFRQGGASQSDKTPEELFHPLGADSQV

[2] = target: Hexose transporter 1 (Plasmodium falciparum) (UniProt O97467); experiment: ST_JUDE_LEISH: Cytotoxicity at 2uM final concentration against transgenic Leishmania Mexicana promastigotes LmPfHT that are glucose transport deficient and complemented with the Plasmodium falciparum hexose transporter. Activity is measured by DNA content using SYBR green in vitro
[3] = target: Glucose transporter (Leishmania mexicana) (UniProt O61059); experiment: ST_JUDE_LEISH: Cytotoxicity at 2uM final concentration against transgenic Leishmania Mexicana promastigotes LmGT2 that are glucose transport deficient and complemented with the L. Mexicana glucose transporter 2. Activity is measured by DNA content using SYBR green in vitro

| Structure (SMILES) | inhibition [1] [%] | inhibition [2] [%] | inhibition [3] [%] |
| --- | --- | --- | --- |
| COc1cc(Nc2ncnc3cc(OC)c(OC)cc23)cc([N+](=O)[O-])c1 | -1.65 | 0.11 | -0.41 |
| O=C(N[C@H]1CCN(CCc2ccc(O[C@H]3CCNC3)c(F)c2)C1)c1ccc(Cl)c(Cl)c1 | 8.17 | 9.6 | 9.34 |
| CN(C)C(=O)CC(=O)NCc1c(Cl)cccc1Cl | 0.42 | 4.4 | 2 |
| Cc1cnc(C(=O)Nc2cccc(-c3cccc(-c4nc5cccc(C)c5[nH]4)c3)c2)cn1 | 4.11 | 2.89 | 0.5 |
| CCOC(=O)c1ccc(NC(=O)Nc2ccc(-c3ccc(-c4nc5ccccc5[nH]4)cc3)cc2)cc1 | 3.64 | 3.36 | 3.8 |
| CN(C)CCCN1CCN(Cc2ccc(-c3ccc(-c4nc5ccccc5[nH]4)s3)cc2)CC1 | 11.2 | 8.38 | 12.1 |
| CC(=O)c1ccc(-c2ccc(C(=O)NCCCCN3CCC(c4ccc5c(c4O)CCCC5)CC3)cc2)cc1 | 3.01 | 3.4 | 1.3 |
| COc1ccc2nccc([C@@H](O)CN3CCC(NC(=O)/C(=C/c4ccccc4)c4ccc(-c5ccccc5)cc4)CC3)c2c1 | 1.6 | 0.83 | 0.6 |
| COc1ccc(CN(C)CCCc2ccc(NC(=O)c3cc4ccccc4[nH]3)cc2)cc1OC | 3.27 | 1.65 | 0.23 |
| C[C@@H](CC1CCCCC1)OC(=O)N(C)[C@@H]1CCN(C#N)C1 | 14.6 | 10.3 | 10.5 |
| CCCCCN1CCCC1CNS(=O)(=O)c1cccc(C(=O)Nc2cccc(C#N)c2)c1 (stereo unspecified) | 2.62 | 4.82 | 3.88 |
| CCOC(=O)NC1=NC(=N)N(OCCCOc2cc(Cl)c(Cl)cc2Cl)C(C)(C)N1 | -0.21 | -0.15 | 1.91 |
| CC1(C)NC(N)=NC(=N)N1OCOc1cc(Cl)c(Cl)cc1Cl | -2.15 | 0.84 | 6.16 |
| O=c1cc(NCCCNCc2cc(C(F)(F)F)ccc2F)[nH]c2ccccc12 | 0.7 | 0.86 | 3.1 |
| CC(C(=O)N1CCCC1)N1CCN(C(c2ccccc2)c2ccccc2)CC1 (stereo unspecified) | 2 | 2.36 | 2.74 |
| CC1(C)N=C(N)N=C(N)N1c1cc(Cl)c(Cl)c(Cl)c1 | 1.4 | 0.23 | 2.36 |

| Structure (SMILES) | inhibition [1] [%] | inhibition [2] [%] | inhibition [3] [%] |
| --- | --- | --- | --- |
| COc1ccc2nc3ccccc3c(NCCN3CCN(C)CC3)c2c1 | 7.5 | 5.93 | 4.16 |
| CN1CCCN(Cc2ccc(-c3cccc(NC(=O)c4cccc(F)c4)c3)cc2)CC1 | 12.9 | 9.38 | 7.57 |
| OCCN1CCN(Cc2ccc(-c3ccc(-c4nc5cc(C(F)(F)F)ccc5[nH]4)s3)cc2)CC1 | 5.47 | 4.05 | 4.01 |
| O=C(NCCNc1ccnc(NCc2ccc(F)cc2)n1)c1cc2ccccc2s1 | 4.76 | 4.26 | -0.4 |
| O=C(N1CCN(c2ccc(C(F)(F)F)cc2[N+](=O)[O-])CC1)C(Cl)(Cl)Cl | 3.26 | 3.64 | 1.86 |
| O=C(N[C@H](CC1CCCCC1)C(=O)NC1CCCc2ccccc21)c1ccc(O)c(-c2cccc([N+](=O)[O-])c2)c1 (stereo partly specified) | 1.2 | 0.18 | 0.88 |
| CC(Cc1ccc(OCCN2CCN(c3cccc(Cl)c3)CC2)cc1)NCC(O)c1cccc(Cl)c1 (stereo unspecified) | 0.3 | 0 | 1.82 |
| Cc1c(C(=O)Nc2cc(Sc3ccc(F)cc3)cc([N+](=O)[O-])c2)sc2ncn(Cc3cccc(F)c3)c(=O)c12 | 3.77 | -2.45 | 7.11 |
| O=C(Nc1ccc(-c2ccc(-c3nc4ccccc4[nH]3)cc2)cc1)Nc1ccc(Cl)c(Cl)c1 | 3.78 | 2.21 | -4.96 |
| C=CCNC(CCCCC)c1ccc(OCCOc2ccc(C(CCCCC)NCC=C)cc2)cc1 (stereo unspecified) | 0.79 | 11.9 | 3.03 |
| C=CCc1cc(Cc2cnc(N)nc2N)c2ccc(C)nc2c1O | 2.17 | 1.88 | 0.24 |
| Cc1cccc2nc(-c3ccc(-c4cccc(NC(=O)Cc5c[nH]cn5)c4)cc3)[nH]c12 | 1.52 | 3.26 | -1.21 |
| COC(=O)c1cccc(CNCc2ccc(-c3ccc(-c4nc5cc(C(F)(F)F)ccc5[nH]4)s3)cc2)c1 | 1.72 | 2.29 | 0.84 |
| Cc1[nH]c(C)c(-c2ccc(-c3ccccc3)nc2)c(=O)c1Br | -0.2 | 0.36 | 0.2 |
| O=S(=O)(Nc1ccc(CCN2CCC(N3CCCCC3)CC2)cc1)c1ccccc1C(F)(F)F | 13.5 | 13.4 | 11.3 |
| CCN(CC)CCNC(=O)c1ccc(N/C=C2\C(=O)Nc3ccc(S(=O)(=O)Cc4c(Cl)cccc4Cl)cc32)cc1 | -0.98 | -0.63 | -1.08 |
